Consider 17 compounds from PubChem BioAssay AID720518 (National Center for Advancing Translational Sciences (NCATS), 2013).

Records with an inconclusive call do not appear. Activity calls are given as the source filed them. Calls follow the shape of the full dose curve.

This assay in a line: qHTS for Inhibitors of Cell Surface uPA Generation: Wild-type Protective Antigen (WT-PrAg) Counterscreen for Cherry-picked Compounds. Also: 0% is about no effect. The following applies: cells, WT protective antigen toxicity counterscreen; series mostly up to 115 µM; activity (protection): at the top concentration. In general terms: Quantitative high-throughput screening tests each substance at several concentrations.
Consider `COc1ccc(CN2CCNC(=O)C2CC(=O)NCC2CCOCC2)cc1C` (configuration not stated), for which the “activity (protection)” value is -0.406% (inactive).

As for `Cc1cc(C)n(C(=O)c2cccc([N+](=O)[O-])c2)n1`, the “activity (protection)” value is -1.85% (inactive). Consider `COc1ncnc(NS(=O)(=O)c2ccc(N)cc2)c1OC`, for which the “activity (protection)” value was 0.0309% (inactive).

Consider `O=C(NC[C@H]1CCCO1)c1cccc2c1C(=O)c1ccc(-c3ccc(F)cc3OCc3ccccc3)cc1S2(=O)=O`, for which the “activity (protection)” value was -1.01% (inactive). Consider `O=C(NCCN1CCOCC1)c1ccc2c(c1)N(Cc1ccc(Cl)cc1)CCS2`, for which the “activity (protection)” value is 1.37% (inactive). Consider `CCNC(=S)NNC(=O)C(c1ccccc1)c1ccccc1`, for which the “activity (protection)” value was 0.86% (inactive).

For the compound `COc1ccc(C(=O)NCCOC(C)C)cc1OC1CCN(C(C)=O)CC1`, the “activity (protection)” value is -0.503% (inactive). Regarding `CC(=O)c1c(C)n(-c2ccccc2Br)c2ccc(O)cc12`, the “activity (protection)” value was -2.39% (inactive). As for `CCOCc1nnc(NC(=O)C2CCN(C(=O)C3CC(=O)N(c4ccc(C)cc4)C3)CC2)s1` (configuration not stated), the “activity (protection)” value is -1.11% (inactive).

Turning to `COc1ccc(N2CCN(C3CCN(S(=O)(=O)c4ccc(F)cc4)CC3)CC2)cc1`, the “activity (protection)” value is -0.637% (inactive). As to `Cc1ccc(-n2c(O)c(C=NCCN3CCNCC3)c(=O)[nH]c2=S)cc1`, the “activity (protection)” value is 6.27% (inactive). The value for `CC[C@]1(C(=O)OC)[C@H]2C(=O)N(C)C(=O)[C@H]2[C@H]2CN(C)C(=NC3CCCCC3)N21` was 1.39% (inactive). As for `Cc1cccc(Nc2ccc(NCc3ccccc3)nn2)c1`, the “activity (protection)” value is -1.9% (inactive). Turning to `COc1ccc(C[C@@H]2OC3(C=CC(=O)C=C3)O[C@H]2Cc2ccc(OC)cc2)cc1`, the “activity (protection)” value is -2.08% (inactive). As to `COc1ccc(CNC(=O)C2CCC(CNS(=O)(=O)c3ccc(C)cc3)CC2)cc1` (configuration not stated), the “activity (protection)” value is -1.42% (inactive). For `O=C(Nc1ccnn1C1CCN(CCCC2CCCC2)CC1)c1ccccc1`, the “activity (protection)” value is -2.33% (inactive). Turning to `CCCNC(=O)COc1coc(CN2CCN(c3ccccc3OC)CC2)cc1=O`, the “activity (protection)” value was -0.447% (inactive).
